Results on three compounds are retold here after PubChem BioAssay (EPA / NIEHS).

Holding throughout (details): mRNA level, 48 h; actives raise or lower the signal
Read-out in experiment [1]: Cytochrome P450 (CYP24A1), CYP24A1 (gene 1591)
As to the kind of experiment: LTEA_HepaRG_CYP24A1: Life Technologies and Expression Analysis (LTEA) Assay for Cytochrome P450 (CYP24A1) using HepaRG (AID 2283478). A digest of the protocol:
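qRT-PCR read-out: CYP24A1 transcript levels normalized to three housekeeping genes, bidirectional curve fits against 0.5% DMSO baseline. Human HepaRG cells treated 48 h with chemicals at eight concentrations from 100 uM in half-log steps.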

Read-out in experiment [2]: Cytochrome P450 (CYP1A2), CYP1A2 (gene 1544)
As to the kind of experiment: LTEA_HepaRG_CYP1A2: Life Technologies and Expression Analysis (LTEA) Assay for Cytochrome P450 (CYP1A2) using HepaRG (AID 2283479). A digest of the protocol:
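HepaRG, 48 h exposure, top 100 uM, half-log 8-pt, 0.5% DMSO vehicle, duplicates. Readout: TaqMan qRT-PCR of CYP1A2 mRNA, housekeeping-normalized (ACTB/GAPDH/POLR2A). Gain/loss fit relative to DMSO baseline.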

Read-out in experiment [3]: cysteine-aspartic acid protease (CASP8), CASP8 (gene 841)
The experiment can be described thus: LTEA_HepaRG_CASP8: Life Technologies and Expression Analysis (LTEA) Assay for cysteine-aspartic acid protease (CASP8) using HepaRG (AID 2283480). In a few lines:
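HepaRG, 48 h exposure, duplicate wells; 8 conc, half-log from 100 uM, 0.5% DMSO. Serum-free induction medium. CASP8 mRNA by TaqMan qRT-PCR, norm. ACTB/GAPDH/POLR2A; gain/loss fitted vs DMSO.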

Read-out in experiment [4]: Cytochrome P450 (CYP2B6), CYP2B6 (gene 1555)
The experiment can be described thus: LTEA_HepaRG_CYP2B6: Life Technologies and Expression Analysis (LTEA) Assay for Cytochrome P450 (CYP2B6) using HepaRG (AID 2283481). In a few lines: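 Read-out is CYP2B6 mRNA by TaqMan qRT-PCR, normalized to three housekeeping genes and fitted bidirectionally against 0.5% DMSO baseline. Human HepaRG cells received test chemicals for 48 h, top concentration 100 uM, half-log dilutions.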

Read-out in experiment [5]: Cytochrome P450 2C19 (Homo sapiens) (UniProt P33261)
The experiment can be described thus: LTEA_HepaRG_CYP2C19: Life Technologies and Expression Analysis (LTEA) Assay for CYP2C19 using HepaRG (AID 2283482). In a few lines: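 HepaRG, 48 h chemical exposure, 8-pt half-log series from 100 uM in 0.5% DMSO, duplicates. Readout: CYP2C19 mRNA by TaqMan qRT-PCR, housekeeping-normalized. Bidirectional fit vs DMSO baseline; phenobarbital 1mM as induction control.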

Read-out in another experiment: CYP2C8 (gene 1558)
The experiment can be described thus: LTEA_HepaRG_CYP2C8: Life Technologies and Expression Analysis (LTEA) Assay for CYP2C8 using HepaRG (AID 2283483). A digest of the protocol: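 CYP2C8 mRNA induction or loss, by qRT-PCR normalized to ACTB/GAPDH/POLR2A, is read in HepaRG cells after 48 h treatment. Concentrations run from 100 uM down in half-log dilutions, with 0.5% DMSO as vehicle and baseline.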

Read-out in the next experiment: CYP2C9 (gene 1559)
The experiment can be described thus: LTEA_HepaRG_CYP2C9: Life Technologies and Expression Analysis (LTEA) Assay for CYP2C9 using HepaRG (AID 2283484). In a few lines:
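Cells plated 48 h, switched to serum-free induction medium, then treated in duplicate for 48 h at eight concentrations (max 100 uM, 0.5% DMSO). RNA then analysed by qRT-PCR for CYP2C9; curves fitted in both directions relative to DMSO.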

Read-out in the next experiment: CYP2E1 (gene 1571)
As to the kind of experiment: LTEA_HepaRG_CYP2E1: Life Technologies and Expression Analysis (LTEA) Assay for CYP2E1 using HepaRG (AID 2283485). In a few lines:
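Human liver line HepaRG, plated 48 h, then serum-free induction medium + chemical x 48 h; 8-pt CRC from 100 uM, half-log, 0.5% DMSO, n=2. Readout: CYP2E1 mRNA qRT-PCR vs ACTB/GAPDH/POLR2A; bidirectional fit vs DMSO.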

Read-out in experiment [6]: Cytochrome P450 3A4 (Homo sapiens) (UniProt P08684)
The experiment can be described thus: LTEA_HepaRG_CYP3A4: Life Technologies and Expression Analysis (LTEA) Assay for CYP3A4 using HepaRG (AID 2283487). A digest of the protocol: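 HepaRG, 48 h exposure, 8-pt CRC from 100 uM (half-log), 0.5% DMSO, duplicates; serum-free induction medium. Readout: CYP3A4 mRNA, qRT-PCR, ACTB/GAPDH/POLR2A normalization. Bidirectional fit vs DMSO.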

Read-out in experiment [7]: DNA damage-inducible transcript 3 (DDIT3), DDIT3 (gene 1649)
The experiment can be described thus: LTEA_HepaRG_DDIT3: Life Technologies and Expression Analysis (LTEA) Assay for DNA damage-inducible transcript 3 (DDIT3) using HepaRG (AID 2283488). A digest of the protocol:
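HepaRG plated 48 h, switched to serum-free induction medium, dosed 48 h (100 uM top, half-log, 8 pts, 0.5% DMSO, n=2); RNA isolated; DDIT3 by qRT-PCR; bidirectional curve fit vs DMSO.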

Read-out in experiment [8]: Early growth response protein 1 (EGR1) transcription factor, EGR1 (gene 1958)
The experiment can be described thus: LTEA_HepaRG_EGR1: Life Technologies and Expression Analysis (LTEA) Assay for Early growth response protein 1 (EGR1) transcription factor using HepaRG (AID 2283490). A digest of the protocol:
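Read-out is EGR1 mRNA level by qRT-PCR, normalized to three housekeeping genes and analysed for gain or loss of signal against 0.5% DMSO. Source cells: human HepaRG, treated 48 h at up to 100 uM in half-log dilutions.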

Read-out in experiment [9]: Ezrin (EZR), EZR (gene 7430)
The experiment can be described thus: LTEA_HepaRG_EZR: Life Technologies and Expression Analysis (LTEA) Assay for Ezrin (EZR) using HepaRG (AID 2283491). In a few lines: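 Read-out is EZR transcript level by qRT-PCR, normalized to three housekeeping genes and fitted bidirectionally against the DMSO control. Human HepaRG cells received test chemicals for 48 h at eight half-log concentrations up to 100 uM in 0.5% DMSO.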

Read-out in experiment [10]: Cytochrome P450 3A7 (Homo sapiens) (UniProt P24462)
As to the kind of experiment: LTEA_HepaRG_CYP3A7: Life Technologies and Expression Analysis (LTEA) Assay for CYP3A7 using HepaRG (AID 2283492). In a few lines: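 CYP3A7 transcript levels were read by TaqMan qRT-PCR on Fluidigm arrays after 48 h chemical exposure of human HepaRG cells, with housekeeping-gene normalisation. Eight half-log concentrations up to 100 uM in 0.5% DMSO were tested in duplicate.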

Read-out in the next experiment: CYP3A5 (gene 1577)
As to the kind of experiment: LTEA_HepaRG_CYP3A5: Life Technologies and Expression Analysis (LTEA) Assay for CYP3A5 using HepaRG (AID 2283493). A digest of the protocol:
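HepaRG plated 48 h, switched to serum-free induction medium, chemicals added 48 h (max 100 uM, half-log, 0.5% DMSO). RNA isolated; CYP3A5 by TaqMan qRT-PCR. Gain/loss vs DMSO.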

Read-out in experiment [11]: Fatty Acid-Binding Protein 1 (FABP1), FABP1 (gene 2168)
As to the kind of experiment: LTEA_HepaRG_FABP1: Life Technologies and Expression Analysis (LTEA) Assay for Fatty Acid-Binding Protein 1 (FABP1) using HepaRG (AID 2283494). In a few lines: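 HepaRG, 48 h post-plating switched to serum-free induction medium, then dosed 48 h (duplicate, 8 pts, ≤100 uM, 0.5% DMSO). RNA → Fluidigm TaqMan qRT-PCR, FABP1 normed to ACTB/GAPDH/POLR2A. Bidirectional curve fit vs DMSO.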

Read-out in experiment [12]: Cytochrome P450 7A1 (Homo sapiens) (UniProt P22680)
The experiment can be described thus: LTEA_HepaRG_CYP7A1: Life Technologies and Expression Analysis (LTEA) Assay for Cytochrome P450 7A1 (CYP7A1) using HepaRG (AID 2283496). A digest of the protocol: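 HepaRG cells plated 48 h, then switched to serum-free induction medium and exposed in duplicate for 48 h to 8-point half-log series from 100 uM in 0.5% DMSO. CYP7A1 mRNA by qRT-PCR (TaqMan), normalized to ACTB/GAPDH/POLR2A; bidirectional fit versus DMSO.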

Read-out in experiment [13]: Glutathione S-Transferase (GSTA2), GSTA2 (gene 2939)
The experiment can be described thus: LTEA_HepaRG_GSTA2: Life Technologies and Expression Analysis (LTEA) Assay for Glutathione S-Transferase (GSTA2) using HepaRG (AID 2283497). In a few lines: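 HepaRG, 48 h dosing, 8-pt half-log CRC from 100 uM, 0.5% DMSO vehicle, n=2; RNA → Fluidigm TaqMan qRT-PCR; GSTA2 vs ACTB/GAPDH/POLR2A; gain/loss fit vs DMSO.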

Read-out in experiment [14]: Cytochrome P450 4A22 (Homo sapiens) (UniProt Q5TCH4)
As to the kind of experiment: LTEA_HepaRG_CYP4A22: Life Technologies and Expression Analysis (LTEA) Assay for Cytochrome P450 4A22 (CYP4A22) using HepaRG (AID 2283495). In a few lines:
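HepaRG, 48 h post-plating -> serum-free induction medium; dosed 48 h, duplicate, 8 conc. (100 uM top, half-log), 0.5% DMSO. Readout: CYP4A22 mRNA by qRT-PCR, ACTB/GAPDH/POLR2A normalization; gain/loss fit relative to DMSO.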

Read-out in the next experiment: CYP4A11 (gene 1579)
As to the kind of experiment: LTEA_HepaRG_CYP4A11: Life Technologies and Expression Analysis (LTEA) Assay for CYP4A11 using HepaRG (AID 2283486). A digest of the protocol: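 CYP4A11 transcript levels were quantified by TaqMan qRT-PCR after HepaRG human liver cells were treated for 48 hours with test chemicals (top 100 uM, half-log dilutions, 0.5% DMSO). Gain or loss of signal was fitted relative to DMSO.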

Read-out in experiment [15]: Pro-epidermal growth factor (Homo sapiens) (UniProt P01133)
As to the kind of experiment: LTEA_HepaRG_EGF: Life Technologies and Expression Analysis (LTEA) Assay for Epidermal growth factor (EGF) using HepaRG (AID 2283489). In a few lines: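 qRT-PCR readout of EGF transcript after 48 h chemical exposure of HepaRG cells; eight concentrations from 100 uM down in half-log steps, duplicate wells, 0.5% DMSO vehicle. Bidirectional curve fitting against DMSO baseline.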

The source made the active and inactive calls. The calls were made as follows: active = hit-call score of the fitted dose curve at least 0.9, where 1 is the maximum; inactive = score below 0.9.

Sequence of Cytochrome P450 2C19 (Homo sapiens) (P33261 whole entry, looked up): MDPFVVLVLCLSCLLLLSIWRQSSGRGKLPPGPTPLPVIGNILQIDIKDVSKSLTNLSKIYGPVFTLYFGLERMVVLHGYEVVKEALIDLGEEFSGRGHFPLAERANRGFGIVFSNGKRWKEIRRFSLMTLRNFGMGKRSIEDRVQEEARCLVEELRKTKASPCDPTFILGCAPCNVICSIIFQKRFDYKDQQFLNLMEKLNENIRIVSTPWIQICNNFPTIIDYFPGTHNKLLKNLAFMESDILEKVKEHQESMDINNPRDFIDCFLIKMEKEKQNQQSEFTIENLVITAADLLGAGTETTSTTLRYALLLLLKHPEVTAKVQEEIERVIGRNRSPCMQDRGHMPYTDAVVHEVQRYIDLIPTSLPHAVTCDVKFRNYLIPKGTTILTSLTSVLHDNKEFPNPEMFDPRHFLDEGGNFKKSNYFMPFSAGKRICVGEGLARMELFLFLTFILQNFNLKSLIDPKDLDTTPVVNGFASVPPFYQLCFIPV
Sequence of Cytochrome P450 3A4 (Homo sapiens) (P08684 whole entry, looked up): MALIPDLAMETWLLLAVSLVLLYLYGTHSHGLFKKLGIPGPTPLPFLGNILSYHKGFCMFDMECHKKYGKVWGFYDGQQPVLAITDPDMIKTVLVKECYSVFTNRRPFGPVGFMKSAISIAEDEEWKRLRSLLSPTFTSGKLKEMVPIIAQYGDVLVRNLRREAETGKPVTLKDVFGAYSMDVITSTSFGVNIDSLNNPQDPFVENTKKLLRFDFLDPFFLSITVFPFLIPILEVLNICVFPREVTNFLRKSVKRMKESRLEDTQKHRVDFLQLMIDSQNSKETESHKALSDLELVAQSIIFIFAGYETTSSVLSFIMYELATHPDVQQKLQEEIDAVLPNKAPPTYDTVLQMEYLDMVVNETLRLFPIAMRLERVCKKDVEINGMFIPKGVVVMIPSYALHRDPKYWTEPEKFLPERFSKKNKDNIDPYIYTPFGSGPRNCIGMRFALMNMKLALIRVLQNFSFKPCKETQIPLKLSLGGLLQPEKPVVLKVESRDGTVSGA
Sequence of Cytochrome P450 3A7 (Homo sapiens) (P24462 whole entry, looked up): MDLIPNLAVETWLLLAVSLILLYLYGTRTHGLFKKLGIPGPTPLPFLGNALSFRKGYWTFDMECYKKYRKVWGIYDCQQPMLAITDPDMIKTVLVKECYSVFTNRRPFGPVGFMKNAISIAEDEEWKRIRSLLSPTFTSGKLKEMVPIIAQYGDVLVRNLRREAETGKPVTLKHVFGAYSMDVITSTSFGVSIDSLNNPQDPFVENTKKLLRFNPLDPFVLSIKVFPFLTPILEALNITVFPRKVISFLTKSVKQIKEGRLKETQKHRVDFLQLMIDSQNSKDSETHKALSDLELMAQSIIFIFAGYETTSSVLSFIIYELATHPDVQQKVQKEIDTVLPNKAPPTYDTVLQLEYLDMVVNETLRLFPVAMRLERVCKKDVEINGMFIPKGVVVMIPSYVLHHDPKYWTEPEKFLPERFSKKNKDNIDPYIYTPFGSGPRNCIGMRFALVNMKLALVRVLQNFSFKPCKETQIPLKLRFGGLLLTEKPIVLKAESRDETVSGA

On to `CC(=O)O`, for which the call (in [1]; in experiment [2]; in experiment [3]; in experiment [4]; in experiment [5]; with CYP2C8 (gene 1558)) was inactive. Also, the compound was called inactive (with CYP2C9 (gene 1559); with CYP2E1 (gene 1571); in experiment [6]; in [7]; in experiment [8]; in experiment [9]). For the same compound, the result (in experiment [10]; with CYP3A5 (gene 1577); in experiment [11]; in [12]; in experiment [13]) was inactive.
As for `C=CCCCCCCCCCCCC`, the compound was called inactive (in experiment [1]; in experiment [3]; in experiment [4]; in experiment [5]; with CYP2C8 (gene 1558); with CYP2C9 (gene 1559)). The compound was called inactive (with CYP2E1 (gene 1571); in experiment [6]; in experiment [7]; in [8]; in [9]; in experiment [10]). The result (in the experiment with CYP3A5 (gene 1577); in [11]; in experiment [14]; in [12]; in experiment [13]) was inactive. The AC50 in experiment [2] is 50 µM (active).
As for `OCC(O)CO`, the outcome (in experiment [1]; in experiment [2]; in [3]; in experiment [5]; with CYP2C8 (gene 1558); with CYP2C9 (gene 1559)) was inactive. Besides, the result (with CYP4A11 (gene 1579); in [6]; in [7]; in experiment [15]; in experiment [8]; in experiment [9]) was inactive. Further, the call (in experiment [10]; with CYP3A5 (gene 1577); in experiment [11]; in [12]; in experiment [13]) was inactive. Further, the concentration at half-maximal activity (AC50) in experiment [4] was 22.6 µM (active).
